Assay results published in PubChem BioAssay AID746 (The Scripps Research Institute Molecular Screening Center, 2007).
In all, about 60,000 compounds went through this assay and about 370 (0.62%) were called active. The full list was thinned out, with actives kept by preference. Unmarked numbers belong to inactive results. Rule as the data show it: active = inhibition above about 17%; inactive = the rest.

biological target: Mitogen-activated protein kinase 10 (Homo sapiens) (UniProt P53779); test: JNK3 kinase activity inhibitors, primary screen, biochemical, human, purified enzyme (AID 746); settings: HTS, at 8 µM, hits give high values;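 also: 0% = DMSO and 100% = reference inhibitor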
Sequence (P53779 whole entry, looked up): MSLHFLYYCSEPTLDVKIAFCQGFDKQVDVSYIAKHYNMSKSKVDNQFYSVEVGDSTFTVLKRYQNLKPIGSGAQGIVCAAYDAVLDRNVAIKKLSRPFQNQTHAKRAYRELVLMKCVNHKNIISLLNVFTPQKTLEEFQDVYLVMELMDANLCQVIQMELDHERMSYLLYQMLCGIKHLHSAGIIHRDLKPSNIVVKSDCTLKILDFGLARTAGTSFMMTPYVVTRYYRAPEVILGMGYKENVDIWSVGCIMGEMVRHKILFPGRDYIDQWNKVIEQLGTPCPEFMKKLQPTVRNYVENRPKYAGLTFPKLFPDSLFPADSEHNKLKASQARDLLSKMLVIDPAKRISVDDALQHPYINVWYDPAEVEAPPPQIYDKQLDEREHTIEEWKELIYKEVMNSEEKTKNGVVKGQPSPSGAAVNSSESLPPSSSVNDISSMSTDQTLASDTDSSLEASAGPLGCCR

Row | SMILES | inhibition
1 | CCC(C)Sc1nnc(-c2c[nH]c3ccccc23)n1CCOC (configuration not stated) | -1.71%
2 | Cn1c(=O)[nH]c(=O)c2c1nc(N1CCN(CCO)CC1)n2CCSc1nc2ccccc2s1 | -3.17%
3 | CCOC(=O)c1ccc(COC(=O)c2cc(=O)[nH]c3ccccc23)o1 | -6.13%
4 | CCC(c1nnnn1C1CCCC1)N1CCN(C(=O)c2ccco2)CC1 (configuration not stated) | -1.42%
5 | CCN(CC)S(=O)(=O)c1ccc2nc(CSc3nnnn3-c3ccc(O)cc3)[nH]c2c1 | 8.62%
6 | CCN(CC)P(=O)(/C(Cl)=C\Nc1c(C)n(C)n(-c2ccccc2)c1=O)N(CC)CC | 4.4%
7 | CCOC(=O)CNC(=O)CN1C(=O)CCSc2ccccc21 | -4.85%
8 | COc1ccccc1-c1c(C)nn2c(C)c(C(C)=O)cnc12 | 0.53%
9 | Cc1cccc(NC(=O)CSC(N)=O)c1C | -3.12%
10 | COc1ccc(OC)c(C2N(c3ccccn3)C(=O)C3CCCN32)c1 (configuration not stated) | 1.09%
11 | CCOc1ccc(CCNC(=O)C2CCN(c3ccc(N4CCOCC4)nn3)CC2)cc1OCC | -3.01%
12 | CCOC(=O)c1cc2sccc2n1Cc1ccc(C#N)cc1 | 4.65%
13 | Cc1cc(N2CCCC2)n2nc(C)c(-c3ccccc3)c2n1 | -0.31%
14 | COc1ccc(CCNC(=O)CCn2c(=O)oc3ccccc32)cc1OC | -2.91%
15 | CC12CN(Cc3ccccc3)CC(C)(CN(Cc3ccccc3)C1)C2=NO | 1.42%
16 | O=C(COc1ncnc2ccccc12)NC(=O)NCc1ccccc1 | 1.94%
17 | NC(=O)c1ccccc1NC(=O)c1ccccc1F | 13.4%
18 | CCCC(=O)NC(C)C(c1cccs1)N1CCN(c2ccccc2)CC1 (configuration not stated) | 0.41%
19 | O=C(Nc1cccc2cccnc12)c1cccc(N2C(=O)CCC2=O)c1 | 4.05%
20 | COc1c(O)cccc1-c1nnn(CCC(=O)OCC(=O)c2ccccc2)n1 | 0.11%
21 | CCCc1[nH]nc2c1C(c1ccc(OC(=O)c3ccco3)cc1)C(C#N)=C(N)O2 (configuration not stated) | 6.15%
22 | Cc1nc2ccccc2cc1O | -3.12%
23 | CCC1SC2=NCCN2C1(O)c1ccc(Cl)cc1 (configuration not stated) | -0.2%
24 | CSc1nc(C)nc2c1c(=O)n(C)c(=O)n2C | 4.34%
25 | O=C(CN1CCN(C(=O)c2cccc(F)c2)CC1)Nc1ccccc1F | -3.2%
26 | CCn1c(SCC(=O)c2ccc(Cl)s2)nnc1-c1cccs1 | -1.37%

Row | SMILES | inhibition
27 | Cc1ccc2nc3n(c(=O)c2c1)CCC3 | -2.11%
28 | Cc1noc(C)c1S(=O)(=O)N(CC(=O)Nc1ccc2c(c1)OCCO2)c1ccc(C(C)C)cc1 | 0.66%
29 | Cn1cccc1C(=O)Nc1nccs1 | 3.03%
30 | COc1ccc(O)c(C=Nc2cc(C)on2)c1 | 0.04%
31 | NC(=O)C1(N2CCCCC2)CCN(C(=O)c2ccc(C#Cc3ccccc3)o2)CC1 | -2.13%
32 | C=C1c2cc(CC)ccc2NC(=O)N1c1ccc(C)cc1 | -1.58%
33 | CC(CN1CCCCC1)OC(=O)c1ccccc1Cl (configuration not stated) | 2.81%
34 | O=C1NC(c2ccncc2)Nc2sc3c(c21)CCCC3 (configuration not stated) | 4.12%
35 | Cc1cc(C)c(S(=O)(=O)NCCCN2CCOCC2)cc1Br | -5.01%
36 | COC(=O)c1cc(C(=O)CSc2nc(C)cc(C)n2)ccc1O | 1.84%
37 | CCCOC(=O)Nc1ccccc1C(N)=O | -5.47%
38 | COCCCn1c2nc3ccccc3nc2c2c(=O)n(Cc3ccc(Cl)cc3)c(C)nc21 | 3.15%
39 | CCN(CC)S(=O)(=O)c1ccc2nc(COC(=O)c3n[nH]c4ccccc34)[nH]c2c1 | 95.8% (active)
40 | CC(=O)Oc1ccc(C(=O)Nc2nccs2)cc1 | 31.3% (active)
41 | COC(=O)c1cccc(NC(=O)CN2CCC(NC(=O)c3cc(OC)c(OC)c(OC)c3)CC2)c1 | 79.2% (active)
42 | C=CCNc1nnc(SCC(=O)N2CCCCC2)c2ccccc12 | -2.85%
43 | CCCN1Cc2cccc(C(=O)NCc3ccccc3)c2C1=O | 19.8% (active)
44 | Cc1cccc2cc(C#N)c(N3CCCC3)nc12 | 2.01%
45 | CCOC(=O)C1CCN(C(=O)COc2cc(C)c(Br)c(C)c2)CC1 | 6.51%
46 | Cc1ccccc1NC(=O)c1cnn(-c2ccccc2)c1NC(=O)c1ccco1 | -3.45%
47 | COC(=O)c1cc(Cl)c(NC(=O)c2ccco2)cc1OC | -6.35%
48 | O=C1C(C=NCC2CCCO2)=C(O)c2ccccc21 (configuration not stated) | 3.41%
49 | CC(=NCc1ccc2c(c1)OCO2)C1=C(O)c2ccccc2C1=O | 12.4%
50 | COc1ccc(NC(C)=O)cc1NC(=O)CN1CCN(c2ccccn2)CC1 | 2.12%
51 | COc1ccc(CCN(C)C(=O)C2CCCN(Cc3ccc(OC)c(OC)c3)C2)cc1OC (configuration not stated) | 4.04%
52 | Brc1ccc(OCCn2ccnc2)cc1 | 1.14%

Row | SMILES | inhibition
53 | CCOc1ccc(NS(=O)(=O)c2ccc(OCC(=O)NCCCOC)cc2)cc1 | -5.51%
54 | Cn1cccc1Cc1nnc(SCC(=O)NCc2ccc3c(c2)OCO3)n1CCc1ccccc1 | -1.11%
55 | COc1ccccc1Cc1nc(-c2ccc(C)cc2)no1 | 4.84%
56 | O=S(N1CCCCCC1)C12CC3CC(CC(C3)C1)C2 (configuration not stated) | 8.25%
57 | Oc1c(C(c2cccs2)N2CCN(c3ccc(F)cc3)CC2)sc2ncnn12 (configuration not stated) | 1.85%
58 | CCOC(=O)N1CCN(C(=O)CSc2ccc(Cl)cc2)CC1 | -3.08%
59 | CC(CCc1ccccc1)NC(=O)c1ccc(Br)o1 (configuration not stated) | 3.4%
60 | Cn1c(=O)[nH]c(=O)c2c1nc(CN1CCN(c3ccccc3F)CC1)n2CCc1ccccc1 | 3.94%
61 | Cc1cc(C)n(C(=O)c2ccc(C)c(S(=O)(=O)N3CCOCC3)c2)n1 | 1.61%
62 | COc1ccc(-n2nc3c(c2NC(=O)Cc2cccc(C)c2)CS(=O)C3)cc1 (configuration not stated) | 1.83%
63 | CCCOc1ccc(C2C(C(=O)c3ccc(C)o3)=C(O)C(=O)N2CCCn2ccnc2)cc1 (configuration not stated) | 42.8% (active)
64 | COc1cccc(OCC(=O)Nc2ccccc2C(N)=O)c1 | 26.1% (active)
65 | Fc1ccc(OCc2nn3c(Cn4nnc5ccccc54)nnc3s2)cc1 | -2.42%
66 | O=P(O)(CP(=O)(c1ccccc1)c1ccccc1)c1ccccc1 | -5.23%
67 | COc1ccc(NC2CC(=O)N(C)C2=O)cc1 (configuration not stated) | -1.99%
68 | COc1ccccc1NC(=O)CSc1nnc(Cn2nnc(-c3ccccc3)n2)n1-c1ccccc1 | -0.28%
69 | O=c1c2c(nc3n1CCCCC3)sc1c(O)cccc12 | 19.3% (active)
70 | O=C(C1CCN(c2nnc(-n3cccc3)s2)CC1)N1CCc2ccccc2C1 | -2.74%
71 | CC(C)n1c(SCC(=O)Nc2ccccc2N2CCCCC2)nc2c1c(=O)n(C)c(=O)n2C | 0%
72 | Cc1cccn2c(=O)c3cc(C(=O)N4COCC4(C)C)n(C)c3nc12 | 5.99%
73 | CCn1nc(C(=O)OCC(=O)N2c3ccccc3CC2C)c2ccccc2c1=O (configuration not stated) | 1.01%
74 | Cc1cc(=O)n2c3c(cccc13)CCC2 | 6.82%
75 | CCOC(=O)c1ccc(Nc2cc(C)nc3nc(C)nn23)cc1 | -10.1%
76 | Cc1cc(/C=N/n2cnnc2)c(C)n1-c1cccc(C(=O)O)c1 | 0.73%
77 | Cc1cc(C)n(C(=O)c2ccc(S(=O)(=O)N3CCCC3)cc2)n1 | 5.94%
78 | CCOc1ccc2nc(N3CCCN(C(=O)Nc4ccccc4C)CC3)c(C#N)cc2c1 | 0.49%

Row | SMILES | inhibition
79 | COc1ccc(Cn2cccc(NC(=O)Nc3ccc(C#N)cc3)c2=O)cc1 | 2.85%
80 | CCc1ccccc1N(CC(=O)N1CCN(c2ccccc2F)CC1)S(C)(=O)=O | 2.83%
81 | Cc1cc(C(=O)N2CCN(c3ccccn3)CC2)c(C)o1 | 2.54%
82 | COc1ccc(-c2nc3n(c2Br)CCC3)cc1 | -4.37%
83 | Cc1cn(COC/C=C/c2ccccc2)c(=O)[nH]c1=O | -1.97%
84 | CC(=NCc1ccco1)C1=C(O)c2ccccc2C1=O | 32.9% (active)
85 | CCn1c(SCCC(C)C)nnc1-c1c[nH]c2ccccc12 | 2.85%
86 | Cc1ccc(C(=O)COc2cccc(NC(=O)c3ccco3)c2)cc1 | 0.83%
87 | O=C(CSc1nnc(Cc2ccccc2)n1-c1ccccc1)N1CCOCC1 | -3.48%
88 | C=C(C)Cn1c(N2CCCC2)nc2c1c(=O)[nH]c(=O)n2C | 2.48%
89 | CCOc1ccc(C(=O)Nc2ccncc2)cc1 | 0.07%
90 | NC(=O)CSc1c[nH]c2ccccc12 | 6.99%
91 | CC(=O)c1c(C)n([O-])c2ccccc2[n+]1=O | -1.64%
92 | COc1cccc(-c2nc3n(n2)C(c2ccccc2Cl)C(C(N)=O)=C(C)N3)c1 (configuration not stated) | 1.25%
93 | Nc1nnc(C2CCCC2)s1 | -0.19%
94 | CN(C)/C=C1/C(=O)Nc2ccccc21 | -8.06%
95 | COc1ccc(C(=O)CSc2nccc(=O)[nH]2)cc1 | -1.11%
96 | CC1=C(C)CC2C(=O)N(c3cccc4ccccc34)C(=O)C2C1 (configuration not stated) | 0%
97 | COC(=O)c1cc(NC2c3ccccc3C(=O)N2c2ccc(Cl)cn2)cc(C(=O)OC)c1 (configuration not stated) | 1.5%
98 | CC1=C(C(N)=O)C(c2ccc3c(c2)OCO3)n2nc(-c3cccc(C)c3)nc2N1 (configuration not stated) | 5.86%
99 | CCc1ccccc1NC(=O)c1cccs1 | 6.07%
100 | COc1ccccc1-n1cnc2cc(NS(=O)(=O)c3ccccc3)ccc21 | 4.48%
101 | CSc1nsc(SC)c1NC(=O)OC1CCCCC1 | -12%
102 | Cc1ccccc1CSc1nnc(Cn2c(=O)sc3ccccc32)n1C | 0.98%
